The record followed here is the supplement of paper PMC3898565.

Structures can show the parent of a compound that is named as a salt. ± gives the uncertainty stated by the source.
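Also: viable cell number estimated from Alamar Blue fluorescence read at 560/90, part of a single-dose primary screen of an FDA-approved drug library.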

The test system of the assay is U87. The assay is described as follows: cell viability relative to vehicle control; higher = less growth inhibition (less active). The conditions noted are these: 10 µM; 72 h.
With `COC(=O)CCc1ccc(OCC(O)CNC(C)C)cc1` (stereo unspecified), the cell viability turned out to be 128 ± 3%.
Next, `C[C@]12CCC(=O)C=C1CC[C@@H]1[C@@H]2CC[C@@]2(C)[C@H]1CC[C@]2(O)C(=O)CO`: 103.8 ± 0.18%; `COc1cc(OC)c(C(=O)CCCN2CCCC2)c(OC)c1` [Buflomedil HCl]: 105 ± 2.7%; `CCc1nn(CCCN2CCN(c3cccc(Cl)c3)CC2)c(=O)n1CCOc1ccccc1` [Nefazodone]: 100.5 ± 0.27%.
To `Cc1ccsc1C(=CCCN1CCC[C@@H](C(=O)O)C1)c1sccc1C` belongs 104 ± 1.1%; to `CNS(=O)(=O)Cc1ccc2[nH]cc(CCN(C)C)c2c1`, 101 ± 1.5%.
`COc1cc(C(=O)NC2CCCNC2)cc(OC)c1OC` (stereo unspecified): the cell viability worked out at 101 ± 4.2%.
As for `Nc1nc2ccc(OC(F)(F)F)cc2s1` [Riluzole], the cell viability was determined as 98.1 ± 1.5%.
To `C=CCc1ccc(O)c(-c2ccc(O)c(CC=C)c2)c1` belongs 100.7 ± 1%; to `CCCCC1=NC2(CCCC2)C(=O)N1Cc1ccc(-c2ccccc2-c2nnn[nH]2)cc1`, 98 ± 3.2%.
To `CC(=O)[C@]1(O)Cc2c(O)c3c(c(O)c2[C@@H](O[C@H]2C[C@H](N)[C@H](O)[C@H](C)O2)C1)C(=O)c1ccccc1C3=O` [Idarubicin HCL] belongs 31.6 ± 2.3%.
To `O=C(O)Cc1ccccc1Nc1c(Cl)cccc1Cl` belongs 105.9 ± 0.17%; to `O=C1[C@H](CC[C@H](O)c2ccc(F)cc2)[C@@H](c2ccc(O)cc2)N1c1ccc(F)cc1`, 99.1 ± 2.4%; to `CNC(=C[N+](=O)[O-])NCCSCc1csc(CN(C)C)n1`, 99.1 ± 1.3%.
Turning to `CN(C)CC[C@@H](c1ccc(Cl)cc1)c1ccccn1`, the cell viability turned out to be 104 ± 1.6%.
To `CCCc1nc2c(C)cc(-c3nc4ccccc4n3C)cc2n1Cc1ccc(-c2ccccc2C(=O)O)cc1` belongs 98.3 ± 2.2%.

As a reminder, the cell viability is a read-out of living cells in per cent, often relative to untreated cells.
